This note sets out measurements from PubChem BioAssay AID2685 (National Center for Advancing Translational Sciences (NCATS), 2010).

Among all 320,000 compounds or so, about 2,100 (0.66%) were called active. Not shown: some 53% with an inconclusive outcome. The call rests on the fitted dose curve; in most records, active means well fitted inhibition curve with a large enough effect in the signal ratio, with a control signal flat (not every such curve was filed as active); inconclusive means small, poorly fitted or top-dose-only effect, or effect the other way, or a change in a side signal; inactive means flat fitted curve, though single readings scatter; the % refers to the signal ratio. Shown is part of a subset that was picked to be rich in actives.
Potency means the concentration at half of the fitted maximal effect.

The nature of the experiment: qHTS Assay for Lipid Storage Modulators in Drosophila S3 Cells.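 On cell number change: cells counted by Cell Tracker Red CMTPX staining in the red channel.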 On lipid storage change, negative = inhibition: on the % scale 0 is the no-effect control and ±100 the full control effect. The conditions noted are these: BODIPY lipid droplet fluorescence, 18-24 h, cells fed with added oleic acid; cell number change: measured here: cell count max response; series mostly up to 46.1 µM; lipid storage change, negative = inhibition: at the top concentration. Summed up: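 Laser-scanning cytometry quantifies lipid droplet accumulation (500–530 nm total intensity; droplet/cell object ratio) in oleic acid-fed (400 uM added) Drosophila S3 cells treated with a concentration series. 20 uM Triacsin C defined 100% inhibition.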
(Quantitative high-throughput screening tests each substance at several concentrations.)
For the compound `Cn1ccsc1=NC(=O)c1cccc(OC(F)F)c1`, the result was inactive and the cell number change is -7.04%.

For `COc1ccc(N2CCN(S(=O)(=O)c3ccc(-c4cc(C)no4)s3)CC2)cc1`, the Potency was 23.1 µM (active).

For the compound `CCOc1ncccc1C(=O)N(CC)CC(=O)Nc1ccc(NC(C)=O)cc1`, the “lipid storage change, negative = inhibition” value was 8.07% (inactive) and the cell number change was 4.04%.

Consider `COC(=O)c1ccc2c(c1)C(C)(C)C(/C=C/c1ccc(O)cc1)=[N+]2C`, for which the Potency was 5.17 µM (active) and the cell number change turned out to be 1%.

As to `N#Cc1ccccc1S(=O)(=O)N1CCN(C(=O)C2CCC2)CC1`, the “lipid storage change, negative = inhibition” value was 14.4% (inactive) and the cell number change is 17.3%.

In the case of `COC(C(=O)Nc1ccnn1C1CCN(Cc2nccs2)CC1)c1ccccc1` (configuration not stated), the Potency is 18.4 µM (active) and the cell number change is -27.2%.

`CC1=CC(C)C2C(=O)N(CCC[N+](C)(C)C)C(=O)C2C1` (configuration not stated): the “lipid storage change, negative = inhibition” value was -2.26% (inactive) and the cell number change was 2.72%.

For the compound `O=C1c2ccccc2NC(c2cccc([N+](=O)[O-])c2)N1O` (configuration not stated), the “lipid storage change, negative = inhibition” value was -0.341% (inactive) and the cell number change came to 5.94%.

Regarding `O=C(CSc1ccc(Cl)cc1)NCc1ccncc1`, the result was inactive and the cell number change was found to be 8.1%.

In the case of `CN(c1cccc(NC(=O)CN(c2cccc(Cl)c2)S(=O)(=O)c2ccc(Cl)cc2)c1)S(C)(=O)=O`, the “lipid storage change, negative = inhibition” value is -27.1% (inactive) and the cell number change worked out at -18.4%.

As to `CC(C)CC(NC(=O)C(NC(=O)OC(C)(C)C)C(C)C)C(N)=O` (configuration not stated), the “lipid storage change, negative = inhibition” value is 25.3% (inactive) and the cell number change is 1.19%.

In the case of `CC(=O)Nc1cccc(NC(=O)c2cccc(OCc3ccccc3)c2)c1`, the “lipid storage change, negative = inhibition” value was 8.52% (inactive) and the cell number change is -0.179%.

As for `Cc1c(OC(C)C(=O)N[C@H](C(=O)O)c2ccccc2)ccc2c3c(c(=O)oc12)CCCC3` (some centres not stated), the “lipid storage change, negative = inhibition” value was -14.4% (inactive) and the cell number change was -8.43%.

As to `CCOC(=O)COc1ccc(S(=O)(=O)NCc2ccncc2)cc1`, the “lipid storage change, negative = inhibition” value is -23.8% (inactive).

For `CC(C)CC(=O)NC1(C(F)(F)F)C(=O)Nc2c1c(=O)n(C)c(=O)n2C` (configuration not stated), the Potency is 3.66 µM (active) and the cell number change was 2.2%.

For the compound `COc1ccc(-c2ccc(CCC(=O)O)n2-c2ccccc2O)cc1`, the “lipid storage change, negative = inhibition” value was 2.11% (inactive) and the cell number change turned out to be 6.08%.

For `CCN1CCc2nc(NC(=O)c3ccc4c(c3)OCCO4)sc2C1`, the “lipid storage change, negative = inhibition” value is -12.2% (inactive) and the cell number change was found to be -22.4%.

With `Cc1ccc(C(C[N+](=O)[O-])n2nc(C)cc2C)cc1` (configuration not stated), the result was inactive and the cell number change turned out to be 28.9%.

Turning to `COc1cc(NC(=O)c2ccc([N+](=O)[O-])cc2)c(OC)cc1NC(=O)CC(C)C`, the “lipid storage change, negative = inhibition” value is -0.885% (inactive) and the cell number change is 14.3%.

For the compound `O=C(CCC1CCCN(C(=O)c2ccc3c(c2)OCO3)C1)N1CCN(c2ccccn2)CC1` (configuration not stated), the “lipid storage change, negative = inhibition” value is 17.9% (inactive) and the cell number change was -1.56%.

With `CCn1c2ccccc2c2cc(N=C3SC(CC(=O)Nc4ccccc4OC)C(=O)N3C)ccc21` (configuration not stated), the “lipid storage change, negative = inhibition” value was 3.11% (inactive).

Regarding `O=C(NCCc1nc2ccccc2[nH]1)/C(=C/c1ccco1)NC(=O)c1ccc(Br)o1`, the “lipid storage change, negative = inhibition” value was -4.25% (inactive) and the cell number change is -2.37%.

Consider `O=C(c1cc(C2CC2)nn1-c1ccccc1)N1CCN(S(=O)(=O)c2cccc(F)c2)CC1`, for which the “lipid storage change, negative = inhibition” value is 17.5% (inactive) and the cell number change is 16.5%.

Consider `Cc1ccc(NC(=O)c2cc(=O)[nH]c3ccc(S(=O)(=O)N4CCOCC4)cc23)nc1`, for which the cell number change stood at -6.73% and the lipid storage change, negative = inhibition is 11.8% [at 0.0737 µM] (inactive).

As for `O=C(CSCC(=O)NCc1ccco1)NCc1ccco1`, the Potency was 6.51 µM (active) and the cell number change came out at 16.7%.

For the compound `O=C(CSc1ncnc2nc[nH]c12)c1ccc(Cl)cc1`, the outcome was inactive and the cell number change is -11.7%.

For the compound `Cc1cc(Cl)c2oc(C(=O)N(C)CC3CCOCC3)c(C)c2c1`, the outcome was inactive and the cell number change was found to be -6.12%.

As to `COc1cccc(C2CC(C(F)(F)F)n3ncc(C(=O)O)c3N2)c1` (configuration not stated), the “lipid storage change, negative = inhibition” value was 7.32% (inactive) and the cell number change amounted to -3.05%.

As to `O=C(NCCCO)/C(=C\c1cn(-c2ccccc2)nc1-c1cccnc1)NC(=O)c1ccccc1`, the “lipid storage change, negative = inhibition” value was 19.7% (inactive) and the cell number change was 19.4%.

In the case of `CC(C)NC(=O)c1ccc2c(c1)N(CC(=O)NC1CCCCC1)C(=O)C(C)(C)O2`, the “lipid storage change, negative = inhibition” value was -6.03% (inactive) and the cell number change was found to be 19%.

On to `COc1ccc(Br)cc1C(=O)O`, for which the outcome was inactive and the cell number change worked out at 9.36%.

Turning to `CCCCn1c(-c2cccc3ccccc23)nc2cc3[nH]c(=O)c(C(C)C)nc3cc21`, the Potency is 20.6 µM (active) and the cell number change is -23%.

On to `CC(C)CC(OC(=O)c1nsc(Cl)c1Cl)C(=O)NCc1cccs1` (configuration not stated), for which the “lipid storage change, negative = inhibition” value was 0.592% (inactive) and the cell number change came to -3.42%.

`C=C1CCC[C@]2(C)C[C@H]3OC(=O)C(CNC(C)CC)[C@H]3CC12` (some centres not stated): the “lipid storage change, negative = inhibition” value was -6.88% (inactive) and the cell number change turned out to be -16.4%.

Turning to `CC(Nc1nc2ncn(Cc3ccccc3)c2c(=O)[nH]1)C(=O)O` (configuration not stated), the “lipid storage change, negative = inhibition” value was 1.98% (inactive) and the cell number change is -0.475%.

As to `CCOC(=O)[C@H]1[C@H]2COc3ccc(OC)cc3[C@@H]2N2C(=O)c3cc(F)c(F)cc3NC(=O)[C@@]12C`, the “lipid storage change, negative = inhibition” value was 11.9% (inactive) and the cell number change is 10.2%.

Turning to `CC1(C)CC2CC(C)(CN2C(=O)c2cccs2)C1` (configuration not stated), the call was inactive and the cell number change amounted to -7.87%.

As for `Cc1cc[n+](-c2nc3ccccc3nc2[N-]S(=O)(=O)c2cccs2)cc1C`, the compound was called inactive and the cell number change was -0.563%.

Turning to `COC(=O)[C@H]1C2CCC(C(=O)OC)(CC2)[C@H]1C(=O)OC`, the Potency is 1.3 µM (active) and the cell number change is -5.5%.

`Cc1ncoc1C(=O)Nc1ncc([N+](=O)[O-])s1`: the compound was classed as inactive and the cell number change stood at -6.04%.

Regarding `C[C@H](NC(=O)OCc1ccccc1)c1nnc([C@H](C)NC(=O)OCc2ccccc2)o1`, the “lipid storage change, negative = inhibition” value was 2.69% (inactive) and the cell number change turned out to be 2.65%.

Take `CCC(Sc1nc2ccc(C)cc2[nH]1)C(=O)O` (configuration not stated): the Potency is 14.6 µM (active) and the cell number change was 14.5%.

For the compound `O=C(C1=C(O)C(=O)N(CCc2ccccc2)C1c1cccs1)c1ccco1` (configuration not stated), the call was inactive.

With `O=C(C1=C(O)C(=O)N(CC2CCCO2)C1c1cccc(O)c1)c1ccco1` (configuration not stated), the “lipid storage change, negative = inhibition” value is -14% (inactive) and the cell number change is -19.7%.

`CC1CCN(S(=O)(=O)c2ccc3c(c2)N(CC(=O)NCCN2C(C)CCCC2C)C(=O)CS3)CC1` (configuration not stated): the “lipid storage change, negative = inhibition” value is -11.8% (inactive).

For `CC(=O)Nc1ccc(Nc2c([N+](=O)[O-])c(=O)n(-c3ccccc3)c3ccccc23)cc1`, the “lipid storage change, negative = inhibition” value was 2.41% (inactive) and the cell number change is 12.5%.
